Test results taken from PubChem BioAssay AID1159580 (chemical genetic matrix, 2015).
In all, about 5,500 compounds went through this assay and about 2,000 (36%) were called active. Not shown: some 18% with an inconclusive outcome. Rule as the data show it: active = normalized growth mostly below about 0.91 (no sharp cut-off); inconclusive = no clear call, values can overlap the other calls; inactive = mostly above about 0.92. The list shows a part of the results.

Experiment: chemical genetic growth profiling, strain panel (AID 1159580);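 also: tested at 20 µM; growth read once vehicle control cultures reached saturation at 30 °C; 1 = growth at the plate median or of vehicle wells; lower values mean less growth of the strain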
Conditions: S. cerevisiae deletion strains, growth OD
[1] = locus YDR150W, strain NUM1, active compounds read low
[2] = locus YGR078C, strain PAC10, active compounds read low
[3] = locus YMR263W, strain SAP30, active compounds read low
[4] = locus YPL055C, strain LGE1, active compounds read low

Measured: normalized growth

CCN(CC)C(=O)N[C@@H]1C[C@@H]2c3cccc4[nH]cc(c34)C[C@H]2N(C)C1
inactive: locus YAL040C, strain CLN3, active compounds read low 1 | locus YCL061C, strain MRC1 (second series), active compounds read low 1.01 | [1] 1 | locus YDR363W, strain ESC2, active compounds read low 1.01 | locus YER002W, strain NOP16, active compounds read low 0.995 | [2] 1.01 | [3] 1 | locus YMR307W, strain GAS1, active compounds read low 1.01 | locus YNL128W, strain TEP1, active compounds read low 1.01 | locus YNL175C, strain NOP13, active compounds read low 0.993 | locus YNL197C, strain WHI3, active compounds read low 0.995 | locus YNL224C, strain SQS1, active compounds read low 1.02 | locus YOR083W, strain WHI5 (second series), active compounds read low 1.01 | [4] 1.01

COC(CNc1cccc(Cl)c1C#N)OC
inactive: locus YAL013W, strain DEP1, active compounds read low 0.997 | locus YBR229C, strain ROT2, active compounds read low 0.994 | locus YDL101C, strain DUN1, active compounds read low 0.983 | locus YDL134C, strain PPH21, active compounds read low 0.961 | [1] 1.01 | locus YEL061C, strain CIN8, active compounds read low 0.971 | [2] 0.989 | locus YGR229C, strain SMI1, active compounds read low 0.978 | locus YHR030C, strain SLT2, active compounds read low 0.944 | locus YHR087W, strain rtc3, active compounds read low 0.98 | locus YJL187C, strain SWE1, active compounds read low 0.981 | locus YJR043C, strain POL32, active compounds read low 0.989 | locus YJR075W, strain HOC1, active compounds read low 0.958 | locus YLR039C, strain RIC1, active compounds read low 0.983 | locus YLR058C, strain SHM2 (second series), active compounds read low 0.989 | locus YLR085C, strain ARP6, active compounds read low 0.931 | locus YLR262C, strain YPT6, active compounds read low 0.979 | locus YML094W, strain GIM5, active compounds read low 0.953 | locus YMR219W, strain ESC1, active compounds read low 0.986 | [3] 1.01 | locus YNL153C, strain GIM3, active compounds read low 0.946 | locus YNL298W, strain CLA4 (second series), active compounds read low 0.979 | locus YNL322C, strain KRE1, active compounds read low 0.98 | locus YNR030W, strain Alg12, active compounds read low 0.976 | [4] 1.03 | locus YPL241C, strain CIN2, active compounds read low 0.95 | locus YPR135W, strain CTF4, active compounds read low 0.957
